Experimental data: PubChem BioAssay (Tox21)
Results filed as inconclusive are left out. Active and inactive are the calls of the source. Calls come from the whole dose curve; as a rule, active = well fitted activation curve with a large enough effect in the signal ratio in the repeat runs (not every such curve was filed as active); inconclusive = weak or mixed curves, or effect the other way; inactive = no such curve, though single readings can be large or run the other way; the % refers to the signal ratio.

biological target: Peroxisome proliferator-activated receptor gamma (Homo sapiens) (UniProt P37231); assay: qHTS assay to identify small molecule agonists of the peroxisome proliferator-activated receptor gamma (PPARg) signaling pathway (AID 743094); conditions: HEK293H PPARg-UAS-bla, beta-lactamase FRET ratio, 17 h; series mostly up to 57 µM; activation: at the top concentration
Excerpt: U.S. Tox21 Program National Center for Advancing Translational Sciences [NCATS] NIH Chemical Genomics Center [NCGC] U.S. Environmental Protection Agency [EPA] National Institutes of Environmental Health Sciences [NIEHS] National Toxicology Program [NTP] U.S. Food and Drug Administration [FDA] Tox21 Assay Overview: The peroxisome proliferator-activated receptors (PPARs) are lipid-activated transcription factors of the nuclear receptor superfamily with three distinct subtypes namely PPAR alpha, PPAR delta (also called PPAR beta) and PPAR gamma (PPARg). All these subtypes heterodimerize with Retinoid X receptor (RXR) and these heterodimers regulate transcription of various genes. PPAR-gamma receptor (glitazone receptor) is involved in the regulation of glucose and lipid metabolism. To identify the compounds that activate PPAR-gamma signaling, GeneBLAzer PPAR gamma UAS-bla HEK293H cell line (Invitrogen, Carlsbad, CA, USA) containing a beta-lactamase reporter gene under control of the control of an upstream activator sequence (UAS) stably integrated into HEK293H cells was used to screen Tox21 compound library.
Tox21 Assay Protocol Summary: PPARg-bla cells were dispensed at 3000 cells/6uL/well in 1536-well black wall/clear bottom plates using a Multidrop Combi (Thermo Fisher Scientific, Waltham, MA) dispenser. After the assay plates were incubated at 37C and 5% CO2 for 5 h, 23 nL of compounds dissolved in DMSO, positive controls or DMSO only was transferred to the assay plate by a Pintool station (Kalypsys, San Diego, CA). The assay plates were incubated at 37C for 17 h. After 1 uL of LiveBLAzerTM B/G FRET substrate was added using a Bioraptr Flying Reagent Dispenser (FRD) workstation (Beckman Coulter, Indianapolis, IN, USA), the plates were incubated at room temperature for 1 h, and fluorescence intensity was measured by an Envision plate reader (PerkinElmer, Shelton, CT).
% is set by controls: 0 for no effect and ±100 for the full control effect; potency is the fitted concentration of half-maximal effect.

Peroxisome proliferator-activated receptor gamma (Homo sapiens), sequence (P37231 whole entry, looked up): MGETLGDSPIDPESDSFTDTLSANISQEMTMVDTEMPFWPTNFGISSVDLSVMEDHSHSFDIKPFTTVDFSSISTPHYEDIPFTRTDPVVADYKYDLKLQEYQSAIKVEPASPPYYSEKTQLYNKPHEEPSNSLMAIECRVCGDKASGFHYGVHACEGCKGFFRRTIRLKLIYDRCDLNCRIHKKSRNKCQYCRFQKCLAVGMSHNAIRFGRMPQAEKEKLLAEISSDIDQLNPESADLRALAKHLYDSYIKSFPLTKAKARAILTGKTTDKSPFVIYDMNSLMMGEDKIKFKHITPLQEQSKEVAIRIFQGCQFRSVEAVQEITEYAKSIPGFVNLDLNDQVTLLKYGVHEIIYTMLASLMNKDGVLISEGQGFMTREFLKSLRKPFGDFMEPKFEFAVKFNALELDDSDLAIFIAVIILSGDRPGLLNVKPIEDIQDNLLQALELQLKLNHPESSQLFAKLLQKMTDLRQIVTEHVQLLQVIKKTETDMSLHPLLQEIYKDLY

Structure (SMILES)	Potency	activation
C[N+]1(C)[C@@H]2CC[C@H]1CC(OC(=O)C(CO)c1ccccc1)C2 (stereo not given in full)	inactive	
S=C=NCCc1ccccc1		7.34% (inactive)
CCCCC(CC)COC(=O)c1ccccc1C(=O)OCC(CC)CCCC (stereo not given)		-9.74% (inactive)
Cc1ccc(C)c2ccccc12		1.31% (inactive)
CCC[CH2][Sn]([CH2]CCC)([CH2]CCC)[O][Sn]([CH2]CCC)([CH2]CCC)[CH2]CCC	0.676 µM (active)	
COP(=S)(OC)Oc1ccc([N+](=O)[O-])c(C)c1		-0.352% (inactive)
CCOP(=O)(Sc1ccccc1)Sc1ccccc1		-0.688% (inactive)
CCOC(=O)CCN(SN(C)C(=O)Oc1cccc2c1OC(C)(C)C2)C(C)C		2.07% (inactive)
ClC1=C(Cl)[C@]2(Cl)[C@@H]3[C@H]4C[C@H]([C@@H]5O[C@H]45)[C@@H]3[C@@]1(Cl)C2(Cl)Cl		0.81% (inactive)
C[C@H]1[C@H](c2ccc(Cl)cc2)SC(=O)N1C(=O)NC1CCCCC1		-3.27% (inactive)
Cc1ccn2nc(S(=O)(=O)Nc3c(F)cccc3F)nc2n1		-4.61% (inactive)
CC(C)N(C(=O)CCl)c1ccccc1		2.82% (inactive)
CC[C@]1(O)CC[C@H]2[C@@H]3CCC4=CCCC[C@@H]4[C@H]3CC[C@@]21C		-9.66% (inactive)
COCCC#N		4.78% (inactive)
Cc1nn(-c2cc(NS(C)(=O)=O)c(Cl)cc2Cl)c(=O)n1C(F)F		-6.52% (inactive)
O=S1(=O)OCC2C(CO1)C1(Cl)C(Cl)=C(Cl)C2(Cl)C1(Cl)Cl (stereo not given)		-9.77% (inactive)
O=S1OCC2C(CO1)C1(Cl)C(Cl)=C(Cl)C2(Cl)C1(Cl)Cl (stereo not given)	inactive	
CCOP(=S)(OCC)Oc1cc(C)nc(N(CC)CC)n1		3.33% (inactive)
[O]=[Cr][O][Cr]=[O]		1.69% [at 78.9 µM] (inactive)
N#Cc1c[nH]cc1-c1cccc2c1OC(F)(F)O2		3.56% (inactive)

Structure (SMILES)	Potency	activation
COP(=S)(OC)Oc1nc(Cl)c(Cl)cc1Cl		-4.29% (inactive)
C=CCBr		1.92% [at 78.9 µM] (inactive)
O=[N+]([O-])c1ccc(Cl)c(Cl)c1Cl		0.18% (inactive)
CCOP(=O)(OCC)Oc1nc(Cl)c(Cl)cc1Cl		0.322% (inactive)
C#CCO		-3.45% (inactive)
CC(C)N(C(=O)SC/C(Cl)=C/Cl)C(C)C		-0.0287% [at 78.9 µM] (inactive)
CNC(=O)O/N=C(\C)C(C)S(C)(=O)=O (stereo not given)		2% [at 765 µM] (inactive)
c1csc(-c2ccc(-c3cccs3)s2)c1	21.9 µM (active)	
CCC1(CC)C(=O)N=C(O)NC1=O		-0.307% (inactive)
CC(Cc1ccc(OCC(=O)O)cc1)NCC(O)c1csc(C(F)(F)F)n1 (stereo not given)		-3.7% (inactive)
CCCCN(CCCC)C(=S)[S-].CCCCN(CCCC)C(=S)[S-].[Ni+2]		-6.6% (inactive)
O=NN(CCO)CCO		0.0766% (inactive)
C=CCOC(=O)c1ccccc1N		-0.639% [at 78.9 µM] (inactive)
Cc1cnc2c(C(=O)O)c(Cl)ccc2c1		-6.16% (inactive)
[O]=[Cr](=[O])([OH])[O][Cr](=[O])(=[O])[OH]		0.867% (inactive)
CCCCCCCc1ccc(O)cc1		-4.55% (inactive)
Cc1c([N+](=O)[O-])c(C)c([N+](=O)[O-])c(C(C)(C)C)c1[N+](=O)[O-]		4.64% (inactive)
COc1cnc(OC)n2nc(NS(=O)(=O)c3c(OCC(F)F)cccc3C(F)(F)F)nc12		-0.352% (inactive)
O=C(Cl)c1ccccc1F		-2.29% (inactive)
C=CC(=C)C		1.21% (inactive)
